ChEMBL document CHEMBL1157539, “Thousands of chemical starting points for antimalarial lead identification” (Nature, 2010)

Tests used:
Assay type in all cases: functional
[1] = test system: Plasmodium falciparum; experiment: GSK_TCMDC: Inhibition of Plasmodium falciparum 3D7 in whole red blood cells, using parasite LDH activity as an index of growth. Test compounds present at 2uM
[2] = test system: Plasmodium falciparum; experiment: GSK_TCMDC: Inhibition of Plasmodium falciparum Dd2 in whole red blood cells, using parasite LDH activity as an index of growth. Test compounds present at 2uM
[3] = test system: HepG2; experiment: GSK_TCMDC: Percent inhibition of human HepG2 cell line. Test compounds present at 10uM.

Structure (SMILES)	Inhibition [1]	Inhibition [2]	Inhibition [3]
Cc1cc(N2CCN(C(=O)OC(C)(C)C)CC2)ccc1N	92%	38%	11%
Fc1cccc(C=NNc2ccnc3cc(Cl)ccc23)c1	99%	91%	6%
Cc1cc(Nc2ccc(C)c(Cl)c2)n2ncnc2n1	98%	91%	6%
O=C(Nc1ccsc1C(=O)NC1CCCCC1)c1ccc(F)cc1	86%	11%	3%
COc1ccc2c(NN=Cc3cccc(F)c3)ccnc2c1	100%	95%	49%
O=C(CCc1c[nH]cn1)Nc1ccc(-c2cccc(-c3nc4ccccc4[nH]3)c2)cc1	100%	42%	12%
C#C[C@H]1O[C@@H](n2cnc3c(Nc4cc(Br)cc(C(F)(F)F)c4)ncnc32)[C@H](O)[C@@H]1O	94%	56%	21%
Cc1cc(N/N=C/c2ccc([N+](=O)[O-])cc2)c2ccc(F)cc2n1	100%	22%	0%
CCN(CC)CCCNc1nccc(N(C)c2ccc(NC(=O)Nc3cc(C(F)(F)F)ccc3F)cc2)n1.O=C(O)C(F)(F)F	94%	19%	96%
O=C(Nc1cccc(CN2CCCN(Cc3ncc[nH]3)CC2)c1)c1ccc(-c2ccccc2)cc1.O=C(O)C(F)(F)F	100%	56%	23%
Cc1cc(N[C@@H](CC(C)C)C(=O)NC2CCCC2)nc(NCCc2ccc(F)cc2)n1.O=C(O)C(F)(F)F	100%	47%	15%
Cc1nc(-c2ccc(-c3ccc(C(=O)Nc4ccc(I)c(OCCN5CCCC5)c4)cc3)c(C)c2)no1.Cl	95%	35%	96%
Cc1cccc2nc(-c3ccc(-c4cccc(CN5CCN(CCN6CCOCC6)CC5)c4)s3)[nH]c12.O=C(O)C(F)(F)F	100%	83%	33%
O=C(NCCc1cccc(Cl)c1Cl)c1cnc(N2CCN(c3ccncc3)CC2)c(Cl)c1.O=C(O)C(F)(F)F	100%	99%	47%
Cc1cc(C(F)(F)F)n2nc(C3CCN(Cc4cc(C)c(O)c(C)c4)C3)cc2n1.O=C(O)CC(O)(CC(=O)O)C(=O)O (centres undefined)	98%	99%	34%
CC(Cc1ccc(NC(=O)c2ccc(CNCCc3ccccc3)cc2)cc1)NCCc1cccc(Cl)c1.Cl (centres undefined)	100%	99%	100%
O=C(NCc1ccccc1)Nc1cccc(-c2cccc(-c3nc4cc(C(F)(F)F)ccc4[nH]3)c2)c1	95%	30%	56%
CS(=O)(=O)NCCCNCc1cccc(-c2cccc(-c3nc4cc(F)ccc4[nH]3)c2)c1.O=C(O)C(F)(F)F	100%	5%	4%
O=C1C(c2ccccc2)=C(Nc2ccc(Cl)cc2)c2ccccc21	91%	59%	5%
CCOc1ccc(-c2nonc2NC(=O)c2cccc(Cl)c2)cc1OCC	100%	99%	0%
O=C(NC1CCN(c2ccnc3cc(Cl)ccc23)C1)c1ccc(F)cc1F.O=C(O)C(F)(F)F (centres undefined)	100%	100%	31%
CO[C@H](C)[C@H](NC(=O)[C@H](CC(C)C)[C@H](CCC(F)(F)F)N(O)C=O)C(=O)Nc1nccs1	99%	96%	0%
O=C(/C=C/c1ccc(C(F)(F)F)cc1)N1CCC(CCN2CCC(c3c[nH]c4ccccc34)CC2)CC1	100%	77%	70%
O=C(Nc1ccc(Cn2ncc(N3CCCNCC3)c(Cl)c2=O)cc1)Nc1cc(Cl)cc(Cl)c1.O=C(O)C(F)(F)F	91%	17%	3%
COc1cccc2cc(C(=O)N[C@@H](CC(C)C)C(=O)N[C@H](C=NN3CCOC3=O)Cc3ccccc3)oc12	96%	70%	6%
CCN(CC)CCCNCc1ccc(-c2ccc(C(F)(F)F)cc2)cc1	95%	35%	53%
Cl.O=C(Nc1ccc(Cl)c(Cl)c1)N1CCc2cc3nccc(N4CCN5CCC[C@H]5C4)c3cc21	100%	75%	2%
O=C(CCC1CCCCC1)NCCNc1cccc2ccccc12	90%	57%	7%
